Bioassay records: PubChem BioAssay, several laboratories
Hits are enriched below; roughly 2.1% of the tested compounds scored in any of these assays.
GSH fluor: compound fluorescence on glutathione beads, profiling panel, artefact control, biophysical, 488/530 nm, flow cytometry; GSH beads flow cytometry, compound fluorescence 488/530 nm; hits give high values; fluorescence (KMESF) at 10 µM; hit rate 0.25% among 190,000; AID 1776, 2009; in the data active means fluorescence above about 89;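 further: glutathione beads carrying GST-tagged Bcl family fusion proteins plus one bare bead set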
Avidin fluor: green autofluorescence of compounds with avidin beads – biophysical, 488/530 nm, flow cytometry, artefact control, profiling panel; compound fluorescence 488/530 nm; hits give high values; fluorescence (KMESF) at 10 µM; hit rate 0.38% among 220,000; AID 1775, 2009; in the data active means fluorescence above about 47
EP2 antag: human EP2 receptor antagonists, primary screen, TR-FRET cAMP, C6 glioma cells; hit rate 0.52% among 260,000; inhibition, % at 25 µM; AID 1422, 2008; C6 glioma cells expressing human EP2; cells stimulated with saturating PGE2;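 active means percent inhibition above 40 after rounding to a whole number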;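 further: rat C6 glioma host cells with rolipram phosphodiesterase inhibitor present; the protocol text gives 20 µM as final concentration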
Target sequence (P43116 whole entry, looked up): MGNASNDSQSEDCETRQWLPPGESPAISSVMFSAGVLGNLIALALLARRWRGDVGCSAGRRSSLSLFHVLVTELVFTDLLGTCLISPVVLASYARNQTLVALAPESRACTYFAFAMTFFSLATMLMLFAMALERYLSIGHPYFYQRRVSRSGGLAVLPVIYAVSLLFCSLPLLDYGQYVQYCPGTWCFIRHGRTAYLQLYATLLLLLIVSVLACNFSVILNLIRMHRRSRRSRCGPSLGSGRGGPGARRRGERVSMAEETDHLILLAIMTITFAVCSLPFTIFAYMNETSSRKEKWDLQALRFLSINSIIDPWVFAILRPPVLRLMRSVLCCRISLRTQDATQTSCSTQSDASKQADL
HMGR II inh: inhibitors of E. faecalis class II HMGR, primary screen, biochemical, Enterococcus faecalis; inhibition, % at 10 µM; purified E. faecalis HMGR, NADPH absorbance 340 nm kinetic; hit rate 0.41% among 190,000; HMG-CoA reductase (Enterococcus faecalis, mvaE); AID 1066, 2008;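 active means inhibition above a set limit, the median over all tested compounds plus 3 SD, cut at about 9.5% in these data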;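 further: enzyme runs in reverse so mevalonate oxidation gives rising NADPH absorbance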
EP2 mod: EP2 receptor modulators, cAMP readout, primary screen, cell-based, HTRF cAMP, PGE2 stimulation; Prostaglandin E2 receptor EP2 subtype (Homo sapiens), P43116; EP2-expressing cells, cAMP HTRF FRET, PGE2 co-stimulation; induction, % at 25 µM; hit rate 0.83% among 260,000;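 active means compounds whose cAMP rise, as percent of the full-agonist control response, exceeds 60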;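 further: rat C6 glioma line stably carrying human EP2 under a CMV promoter; the protocol text gives 20 µM as final concentration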
EP2 confirm: cAMP induction in EP2, EP4, beta2-AR and parental cells, confirmation, counter-screen for EP2 modulator project, cell-based, five parallel assays, C6 glioma, HEK293; calls only at 20 µM (by protocol); cAMP HTRF induction; plus low (about EC15) PGE2 agonist; shares compounds with EP2 mod; hit rate 47% among 1,300;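 active means cAMP induction above 50% in the main assay while under 30% in all four parallel counter assays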;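 further: rat C6 glioma cells stably expressing human EP2 receptor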
Hits are given with their value; i = inactive; nt = no result given; + = active, no number; ! = repeats disagree.

SMILES	GSH fluor	Avidin fluor	EP2 antag	HMGR II inh	EP2 mod	EP2 confirm
Clc1ccccc1C1NCc2ccccc2-n2cccc21 (stereo unspecified)	i	i	i	i	68	+
CN(C/N=C(\N)N[N+](=O)[O-])S(=O)(=O)c1ccccc1	i	i	i	i	i	nt
CCCn1nc(CC(=O)N(C)CCN2CCCCC2)c2ccccc2c1=O	nt	nt	i	nt	i	nt
O=C(c1cn(Cc2ccccc2)c2ccccc12)C1CC1	i	i	i	i	65	i
CC(C)c1nccn1Cc1ccc(Cl)cc1Cl	nt	nt	i	nt	106	i
CC1(C)C2C[C@@H](O)[C@]3(C)C(CC[C@@]4(C)[C@H](c5ccoc5)CC5OC543)[C@@]2(C)[C@@H](O)C[C@H]1O (stereo partly specified)	nt	nt	i	nt	i	nt
CCc1ncc(CN(CCc2ccccc2)Cc2cccs2)cn1	nt	nt	i	nt	i	nt
COc1cc(OC)c(OC)cc1CNCCc1ccc(OC)c(OC)c1	i	i	i	i	67	i
C[C@H](N)[C@H](O)c1ccc(O)c(O)c1	nt	nt	i	nt	74	i
NCCc1ccc(O)cc1	i	i	i	i	i	nt
C=CCc1cc(C=C2C(=O)N(C)C(=O)N(C)C2=O)cc(OCC)c1OCc1ccccc1	i	i	i	i	88	i
CCOP(=S)(OCC)Oc1nc(Cl)c(Cl)cc1Cl	nt	nt	i	nt	68	+
NC(=NCCC[C@H](N)C(=O)O)N[N+](=O)[O-]	nt	nt	i	nt	86!	i
CN1CCN(C(=O)COc2cccc3ccccc23)CC1	nt	nt	i	nt	i	nt
CCc1ncc(CN2C3CCC2CC(O)(c2ccc(F)cc2)C3)cn1 (stereo unspecified)	nt	nt	i	nt	i	nt
CCCCCCCCCc1ccc(O)cc1	nt	nt	i	nt	i	i
